Reference: PubChem BioAssay (NCATS)
Results filed as inconclusive are left out. The source made the active and inactive calls. Unless noted, calls follow the shape of the dose curve; as a rule, active = well fitted curve in the direction sought with a large enough effect; inconclusive = small, poorly fitted or top-dose-only effect, or another doubt; inactive = no such curve, though single readings can be large; an effect the other way counts as inactive or inconclusive.

How the values were obtained:
[1] = AP1 Signaling Pathway (AID 357; active = well fitted curve in either direction with a large enough effect, not every such curve was filed as active;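 also: ME-180 reporter cells stimulated with EGF at its EC50 level; % is scaled to controls: 0 for no effect and ±100 for the full control effect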); conditions: ME-180 (cervical carcinoma) AP-1-bla reporter, EGF-induced, beta-lactamase ratio, 5 h; at 7.69 µM (top of the series) unless noted
How it was run: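 Cells are seeded overnight, exposed to compound titrations and an EC50 level of EGF for 5 hours at 37 °C, then loaded with CCF4 dye for 2.5 hours. Beta-lactamase activity under the AP-1 element is read as a blue/green ratio.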

[2] = target: Cytochrome P450 1A2 (Homo sapiens) (UniProt P05177); assay: p450-cyp1a2 (AID 410; calls by dose curve; also: potency is read from the fitted curve at half-maximal effect)
Sequence of Cytochrome P450 1A2 (Homo sapiens) (P05177 whole entry, looked up): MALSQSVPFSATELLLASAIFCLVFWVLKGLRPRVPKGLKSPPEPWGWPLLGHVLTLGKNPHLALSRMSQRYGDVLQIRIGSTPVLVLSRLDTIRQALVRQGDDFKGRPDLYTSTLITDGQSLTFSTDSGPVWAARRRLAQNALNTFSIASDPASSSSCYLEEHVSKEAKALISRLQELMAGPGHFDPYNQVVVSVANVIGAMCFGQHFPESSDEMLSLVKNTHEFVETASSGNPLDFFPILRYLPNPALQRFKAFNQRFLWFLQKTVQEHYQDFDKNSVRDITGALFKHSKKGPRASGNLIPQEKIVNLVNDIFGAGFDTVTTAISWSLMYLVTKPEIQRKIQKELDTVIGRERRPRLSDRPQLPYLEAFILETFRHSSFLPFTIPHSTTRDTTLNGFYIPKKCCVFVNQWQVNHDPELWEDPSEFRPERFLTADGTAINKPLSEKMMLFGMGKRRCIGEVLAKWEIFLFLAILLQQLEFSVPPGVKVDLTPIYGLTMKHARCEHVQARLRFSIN
How it was run: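 Inhibition was calculated relative to 57 uM furafylline (full inhibition). The reaction used human CYP1A2 at 20nM with Luciferin-ME at its Km, 100uM, driven by an NADPH-regenerating system for 60 min at room temperature.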

[3] = NFAT Signaling Pathway (AID 444; active = well fitted curve in either direction with a large enough effect, not every such curve was filed as active;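 also: carbachol stimulus at about its EC50 of 1 µM final; % is scaled to controls: 0 for no effect and ±100 for the full control effect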); conditions: Jurkat NFAT-bla M1, carbachol, beta-lactamase ratio, 5 h; at 7.69 µM (top of the series) unless noted
How it was run: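 Jurkat cells carrying an NFAT-driven β-lactamase reporter and co-transfected muscarinic M1 receptor were treated with compound plus carbachol (1 uM final, an EC50 level) for 5 h at 37 °C. CCF4 loading followed for 1 h at RT; 460/530 nm ratio gave %activity.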

[4] = target: Glucocorticoid receptor (Homo sapiens) (UniProt P04150); assay: GR-GFP Redistribution (AID 450;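 active = compounds whose dose series gives a full or clear partial fitted curve of increased nuclear translocation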; also: potency is read from the fitted curve at half-maximal effect); conditions: U2OS GR-GFP nuclear translocation, laser cytometry, 2 h
Sequence of Glucocorticoid receptor (Homo sapiens) (P04150 whole entry, looked up, the tested form may be a part): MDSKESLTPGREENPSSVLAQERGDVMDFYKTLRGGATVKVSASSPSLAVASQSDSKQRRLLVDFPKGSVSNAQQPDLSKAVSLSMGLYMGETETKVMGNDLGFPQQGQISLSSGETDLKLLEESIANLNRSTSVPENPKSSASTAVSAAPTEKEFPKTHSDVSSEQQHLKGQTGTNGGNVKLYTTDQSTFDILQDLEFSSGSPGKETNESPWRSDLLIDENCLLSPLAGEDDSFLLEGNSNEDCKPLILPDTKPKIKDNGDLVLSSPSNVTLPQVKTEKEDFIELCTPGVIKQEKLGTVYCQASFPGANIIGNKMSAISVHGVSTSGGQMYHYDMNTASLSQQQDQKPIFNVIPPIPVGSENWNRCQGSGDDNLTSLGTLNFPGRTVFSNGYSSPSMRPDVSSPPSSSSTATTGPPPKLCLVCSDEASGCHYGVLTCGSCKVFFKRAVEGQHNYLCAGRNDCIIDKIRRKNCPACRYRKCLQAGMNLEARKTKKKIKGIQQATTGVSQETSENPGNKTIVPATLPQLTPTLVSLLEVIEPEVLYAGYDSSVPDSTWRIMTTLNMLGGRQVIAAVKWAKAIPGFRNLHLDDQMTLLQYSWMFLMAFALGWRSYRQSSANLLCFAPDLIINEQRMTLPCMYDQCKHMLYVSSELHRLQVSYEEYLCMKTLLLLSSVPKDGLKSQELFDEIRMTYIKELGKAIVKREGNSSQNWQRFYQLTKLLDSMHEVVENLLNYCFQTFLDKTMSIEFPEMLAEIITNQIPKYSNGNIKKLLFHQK

[5] = target: Glucocorticoid receptor (Homo sapiens) (UniProt P04150); assay: GR-EFC Redistribution (AID 451; calls by dose curve; also: potency is read from the fitted curve at half-maximal effect); conditions: CHO-K1 GR-EFC translocation, beta-gal luminescence, 2 h
How it was run: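 CHO-K1 cells stably expressing nuclear-localized β-gal enzyme acceptor and GR fused C-terminally to the enzyme donor fragment; ligand-driven nuclear translocation restores β-gal by complementation. Compounds titrated up to 46 uM final, 2 h at 37 °C; luminescence read.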

[6] = target: Mitogen-activated protein kinase 10 (Mus musculus) (UniProt Q61831); assay: JNK3 AlphaScreen Assay (AID 530; active = well fitted curve in either direction with a large enough effect, not every such curve was filed as active;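 also: kinase came from lysate of stimulated human HepG2 cells; signal reports phosphorylation of biotinylated GST-cJun 1-79 at Ser73 with 10 µM ATP; % is scaled to controls: 0 for no effect and ±100 for the full control effect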)
How it was run: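 JNK3 came from HepG2 lysates pre-activated with IL-1beta and TNF-alpha and phosphorylated biotinylated GST-cJun (1-79) at 10 uM ATP, pH 7.6, room temperature. Compounds were titrated. AlphaScreen signal used anti-phospho-cJun (Ser73) antibody.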

[7] = target: 3',5'-cyclic-AMP phosphodiesterase 4B (Homo sapiens) (UniProt Q07343); assay: qHTS Assay for Inhibitors of PDE-IV (AID 607; active = well fitted activation curve with a large enough effect in the main read-out, with a control signal flat, not every such curve was filed as active; also: % of control where 0% means no effect)
Sequence of 3',5'-cyclic-AMP phosphodiesterase 4B (Homo sapiens) (Q07343 whole entry, looked up): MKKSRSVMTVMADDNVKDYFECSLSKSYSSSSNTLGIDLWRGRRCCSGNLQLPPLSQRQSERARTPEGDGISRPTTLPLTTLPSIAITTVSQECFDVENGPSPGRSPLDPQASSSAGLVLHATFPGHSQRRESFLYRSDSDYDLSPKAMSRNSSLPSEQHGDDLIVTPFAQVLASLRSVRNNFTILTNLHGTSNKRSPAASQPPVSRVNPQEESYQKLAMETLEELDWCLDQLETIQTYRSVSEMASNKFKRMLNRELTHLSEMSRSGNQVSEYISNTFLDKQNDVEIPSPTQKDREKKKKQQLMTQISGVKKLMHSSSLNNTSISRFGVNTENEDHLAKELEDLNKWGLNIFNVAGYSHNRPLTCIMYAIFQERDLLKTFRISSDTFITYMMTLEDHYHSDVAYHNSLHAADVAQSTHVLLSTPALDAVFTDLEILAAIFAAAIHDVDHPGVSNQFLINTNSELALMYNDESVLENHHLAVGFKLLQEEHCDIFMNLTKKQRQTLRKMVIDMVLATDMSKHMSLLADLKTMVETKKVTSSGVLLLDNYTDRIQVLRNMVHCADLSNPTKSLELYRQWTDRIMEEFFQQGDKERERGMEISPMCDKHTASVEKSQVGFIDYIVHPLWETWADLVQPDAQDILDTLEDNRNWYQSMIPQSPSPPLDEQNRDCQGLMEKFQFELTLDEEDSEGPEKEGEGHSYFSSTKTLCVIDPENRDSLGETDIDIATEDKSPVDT
How it was run: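 Cell-based read-out of cAMP via a modified cyclic nucleotide-gated channel and membrane potential dye (535/590 nm) in HEK293 cells expressing PDE4 endogenously. Compounds tested up to 22.9 uM final; 100 uM RO 20-1724 reference.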

[8] = target: Guanine nucleotide-binding protein G(i) subunit alpha-1 (Homo sapiens) (UniProt P63096); assay: qHTS Assay for Inhibitors of RGS12 GoLoco Motif Activity (Green Fluorophore) (AID 879);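 also: 0% = labeled peptide with Gαi1 and full inhibition = labeled peptide alone without protein; negative values mean loss of peptide binding seen as reduced polarization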
Sequence of Guanine nucleotide-binding protein G(i) subunit alpha-1 (Homo sapiens) (P63096 whole entry, looked up): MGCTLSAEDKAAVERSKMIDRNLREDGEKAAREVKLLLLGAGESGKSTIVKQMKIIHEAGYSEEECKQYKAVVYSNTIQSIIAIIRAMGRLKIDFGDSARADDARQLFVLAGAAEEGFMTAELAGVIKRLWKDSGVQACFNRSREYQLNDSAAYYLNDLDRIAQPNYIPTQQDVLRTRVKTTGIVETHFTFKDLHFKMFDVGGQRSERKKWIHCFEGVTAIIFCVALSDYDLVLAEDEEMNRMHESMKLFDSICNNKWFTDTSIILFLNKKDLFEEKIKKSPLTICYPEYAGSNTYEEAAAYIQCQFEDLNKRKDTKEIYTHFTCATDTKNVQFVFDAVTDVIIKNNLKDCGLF
How it was run: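 Fluorescence polarization assay: 50 nM Gαi1 with 10 nM FITC-labeled RGS12 GoLoco peptide in 10 mM Tris pH 7.5, 150 mM NaCl, 0.1 mM GDP, 0.05% NP40, 10 min at room temperature with compound.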

[9] = target: Cytochrome P450 3A4 (Homo sapiens) (UniProt P08684); assay: qHTS Assay for Activators of Cytochrome P450 3A4 (AID 885); also: nearly all actives have a fitted effect of over 65% in size
Sequence of Cytochrome P450 3A4 (Homo sapiens) (P08684 whole entry, looked up): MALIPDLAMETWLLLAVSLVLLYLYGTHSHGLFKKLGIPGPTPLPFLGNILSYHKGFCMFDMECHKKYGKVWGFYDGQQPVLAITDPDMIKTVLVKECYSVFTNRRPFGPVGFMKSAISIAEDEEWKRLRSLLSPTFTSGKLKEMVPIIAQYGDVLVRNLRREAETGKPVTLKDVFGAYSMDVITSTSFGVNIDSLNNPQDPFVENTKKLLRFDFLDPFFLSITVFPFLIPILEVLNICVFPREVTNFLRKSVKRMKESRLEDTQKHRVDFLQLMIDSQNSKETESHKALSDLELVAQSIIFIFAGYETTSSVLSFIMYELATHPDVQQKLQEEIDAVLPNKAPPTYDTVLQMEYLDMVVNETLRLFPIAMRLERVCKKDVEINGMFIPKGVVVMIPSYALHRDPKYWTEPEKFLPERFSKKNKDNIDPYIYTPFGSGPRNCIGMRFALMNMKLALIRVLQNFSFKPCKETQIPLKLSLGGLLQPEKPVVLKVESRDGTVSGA
How it was run: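 Signal was normalized against complete inhibition by 57 uM ketoconazole. The reaction used 20nM CYP3A4 with 25uM Luciferin-PPXE, 10-min compound preincubation and a 60-min NADPH-supported step at RT.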

[10] = qHTS Assay for Identification of Small Molecule Agonists for Thrombopoietin (TPO) Signaling Pathway (AID 917); also: % is scaled to controls: 0 for no effect and ±100 for the full control effect
How it was run: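 IL-3-dependent murine pro-B Ba/F3 cells, stably transfected with human TPO receptor and GpIIb-promoter luciferase, are incubated 24 hrs at 37 C with test compound and 26 pM TPO; luciferase signal is read after 10 min at room temperature.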

[11] = target: Muscarinic acetylcholine receptor M1 (Rattus norvegicus) (UniProt P08482); assay: qHTS Assay for Antagonists of Acetylcholine Muscarinic M1 Receptor: Measurement of IP-One Response (AID 944); also: nearly all actives have a fitted effect of over 75% in size
Sequence of Muscarinic acetylcholine receptor M1 (Rattus norvegicus) (P08482 whole entry, looked up): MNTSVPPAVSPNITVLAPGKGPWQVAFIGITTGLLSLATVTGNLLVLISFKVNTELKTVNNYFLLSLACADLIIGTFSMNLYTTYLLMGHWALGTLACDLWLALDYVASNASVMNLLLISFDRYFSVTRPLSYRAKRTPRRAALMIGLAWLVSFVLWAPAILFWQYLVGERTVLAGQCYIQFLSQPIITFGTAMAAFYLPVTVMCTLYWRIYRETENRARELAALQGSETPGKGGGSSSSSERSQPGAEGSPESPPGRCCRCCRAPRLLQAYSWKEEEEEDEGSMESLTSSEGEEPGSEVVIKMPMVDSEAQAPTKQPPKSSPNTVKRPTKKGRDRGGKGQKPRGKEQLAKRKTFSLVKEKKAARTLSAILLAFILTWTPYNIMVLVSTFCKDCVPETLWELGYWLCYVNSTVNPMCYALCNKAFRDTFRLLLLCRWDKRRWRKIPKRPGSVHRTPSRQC
How it was run: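 Steps: plate transfected CHO-M1 cells overnight; add test compound, 10 min; add carbachol (200 nM, EC80) in stimulation buffer with LiCl; incubate 30 min; add labelled IP1 tracer and anti-IP1 antibody in lysis buffer; read HTRF after 10 min.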

[12] = target: Pyruvate kinase PKM (Homo sapiens) (UniProt P14618); assay: qHTS Assay for Activators of Human Muscle Pyruvate Kinase (AID 954; active = well fitted curve in the direction sought with a large enough effect, not every such curve was filed as active;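 also: 0% = uninhibited enzyme and -100% = no enzyme or full thiadiazolimine inhibition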)
Sequence of Pyruvate kinase PKM (Homo sapiens) (P14618 whole entry, looked up): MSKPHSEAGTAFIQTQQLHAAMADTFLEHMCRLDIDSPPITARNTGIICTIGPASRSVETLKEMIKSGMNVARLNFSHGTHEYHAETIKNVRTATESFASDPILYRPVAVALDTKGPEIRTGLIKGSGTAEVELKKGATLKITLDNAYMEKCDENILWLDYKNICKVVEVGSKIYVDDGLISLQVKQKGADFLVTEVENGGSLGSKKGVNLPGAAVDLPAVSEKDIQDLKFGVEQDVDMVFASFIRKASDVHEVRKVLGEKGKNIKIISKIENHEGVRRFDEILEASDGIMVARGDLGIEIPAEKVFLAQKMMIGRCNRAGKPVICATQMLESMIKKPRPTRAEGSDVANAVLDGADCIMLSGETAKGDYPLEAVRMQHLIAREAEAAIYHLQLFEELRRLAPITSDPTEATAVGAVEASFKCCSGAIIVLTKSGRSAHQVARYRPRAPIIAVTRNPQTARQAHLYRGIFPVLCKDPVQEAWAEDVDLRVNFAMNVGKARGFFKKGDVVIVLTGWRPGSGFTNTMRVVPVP
How it was run: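 Human PKM2 activity is measured as ATP generation, detected by luciferase-coupled luminescence. The enzyme (0.1 nM) acts on 0.5 mM PEP and 0.1 mM ADP for 1 h at ambient temperature; data are normalized to uninhibited and full-inhibition wells.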

[13] = target: Alpha-galactosidase A (Homo sapiens) (UniProt P06280); assay: Counterscreen for Glucocerebrosidase Inhibitors: qHTS Assay for Human alpha-Galactosidase at pH 4.5 (AID 992); also: 0% is about no effect
Sequence of Alpha-galactosidase A (Homo sapiens) (P06280 whole entry, looked up): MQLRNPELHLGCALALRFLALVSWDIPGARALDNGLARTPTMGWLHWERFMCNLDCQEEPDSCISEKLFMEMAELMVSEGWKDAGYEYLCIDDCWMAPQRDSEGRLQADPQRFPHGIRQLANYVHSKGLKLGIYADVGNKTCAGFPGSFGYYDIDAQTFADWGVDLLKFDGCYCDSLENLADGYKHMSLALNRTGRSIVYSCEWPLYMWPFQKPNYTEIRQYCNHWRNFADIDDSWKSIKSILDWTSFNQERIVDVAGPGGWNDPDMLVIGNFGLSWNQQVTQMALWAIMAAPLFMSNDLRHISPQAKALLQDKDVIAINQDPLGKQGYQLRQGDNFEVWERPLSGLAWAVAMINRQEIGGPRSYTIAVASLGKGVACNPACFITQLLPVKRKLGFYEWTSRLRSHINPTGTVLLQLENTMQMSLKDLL
How it was run: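 Quantitative HTS: compounds tested from 0.7 nM up to 77 uM against 2 nM enzyme with 80 uM 4-MU alpha-D-galactopyranoside. The 20 min room-temperature reaction is stopped with 1M NaOH/1M glycine, pH 10.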

[14] = target: alpha-glucosidase (Oryza sativa, rice) (UniProt Q653V4); assay: Counterscreen for Glucocerebrosidase Inhibitors: qHTS Assay for Rice alpha-Glucosidase at pH 5.0 (AID 997);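 also: 0% = full activity with enzyme and -100% = basal without enzyme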
How it was run: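 Rice alpha-glucosidase (4 nM final) with 400 uM 4-methylumbelliferyl-alpha-D-glucopyranoside in citrate buffer pH 5.0, 20 min at room temperature, stopped at pH 10; fluorescence 365/440 nm, compounds 0.7 nM–77 uM, AC50 from Hill fits.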

[15] = qHTS Assay for Identification of Small Molecule Antagonists for NFkB Signaling Pathway (AID 895; active = well fitted inhibition curve with a large enough effect in the signal ratio, with a control signal flat, not every such curve was filed as active; the % refers to the signal ratio; also: % is scaled to controls: 0 for no effect and ±100 for the full control effect)
How it was run: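 NFkB-bla ME-180 cervical carcinoma cells with beta-lactamase reporter under NFkB response element; compounds added, then TNF alpha at 10 pM final (EC50), 5 h at 37 C. LiveBLAzer substrate 2 h, room temperature; emission 460/530 nm at 405 nm excitation.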

[16] = target: Pyruvate kinase (Leishmania mexicana) (UniProt Q27686); assay: qHTS Validation Assay for Inhibitors of Leishmania Mexicana Pyruvate Kinase (AID 945);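 also: 0% = DMSO only neutral control wells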
Sequence of Pyruvate kinase (Leishmania mexicana) (Q27686 2-499 E452W): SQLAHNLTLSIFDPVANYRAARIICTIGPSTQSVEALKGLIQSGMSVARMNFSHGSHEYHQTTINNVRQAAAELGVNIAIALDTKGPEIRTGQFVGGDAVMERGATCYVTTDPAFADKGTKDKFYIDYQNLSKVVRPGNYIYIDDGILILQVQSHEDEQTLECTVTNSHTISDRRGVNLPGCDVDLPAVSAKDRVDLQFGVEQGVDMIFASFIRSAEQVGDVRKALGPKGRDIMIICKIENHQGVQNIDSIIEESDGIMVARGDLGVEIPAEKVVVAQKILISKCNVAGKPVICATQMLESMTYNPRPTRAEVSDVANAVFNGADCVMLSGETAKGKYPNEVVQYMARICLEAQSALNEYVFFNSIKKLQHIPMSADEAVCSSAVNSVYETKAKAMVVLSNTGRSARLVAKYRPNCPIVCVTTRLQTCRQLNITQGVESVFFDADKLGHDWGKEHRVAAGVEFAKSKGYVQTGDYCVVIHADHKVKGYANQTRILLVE
How it was run: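 Purified LmPYK (E451W mutant, 0.2 nM) was incubated 1 h at room temperature with 0.5 mM PEP and 0.1 mM ADP in 50 mM imidazole pH 7.2, 50 mM KCl, 7 mM MgCl2; ATP formed was read by PKLight luminescence, normalized to DMSO wells.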

COC(=O)[C@H](N)Cc1ccc(Cl)cc1
active: Potency [2] 3.16 µM
inactive: activity change, negative = inhibition [1] 4.51% [at 38 µM] | activity change, negative = inhibition [3] 3.08% [at 38 µM] | Potency [4] > 46 µM | Potency [5] > 46 µM | Potency [6] | Potency [7] | outcome [8] | Potency [9] | outcome [10] | Potency [11] | outcome [12] | outcome [13] | Potency [14]

COc1c2c(nc3ccccc13)O[C@@H]([C@@](C)(O)CO)C2
active: Potency [2] 15.8 µM
inactive: activity change, negative = inhibition [1] -14.5% [at 38 µM] | activity change, negative = inhibition [3] -2.6% [at 38 µM] | Potency [4] > 46 µM | Potency [5] > 46 µM | Potency [6] | Potency [7] | outcome [8] | Potency [15] | Potency [11] | outcome [16] | outcome [12] | outcome [13] | Potency [14]
